Among the data in PMC7819943, “Rice protein-binding microarrays: a tool to detect cis-acting elements near promoter regions in rice” are binding signal values, retold here.

The full ranking holds about 68,000 sequences; the median of “fluorescence intensity (a.u.)” is about 9,100, and the highest 2% start at about 16,000. Shown is part of a subset that was picked to be rich in the highest values.

OsWRKY34, sequence (Q0JBA9 entry or part of it): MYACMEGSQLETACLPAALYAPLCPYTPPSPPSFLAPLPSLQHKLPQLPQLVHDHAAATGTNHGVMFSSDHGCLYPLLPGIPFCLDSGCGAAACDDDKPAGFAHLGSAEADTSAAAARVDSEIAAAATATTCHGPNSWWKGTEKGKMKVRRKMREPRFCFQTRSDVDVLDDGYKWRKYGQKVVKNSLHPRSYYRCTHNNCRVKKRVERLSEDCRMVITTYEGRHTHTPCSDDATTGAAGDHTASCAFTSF

The experiment deals with OsWRKY34 (Oryza sativa, UniProt Q0JBA9 1-250). As to the kind of experiment: protein-binding microarray (RPBM); PBS, 2% BSA, 51.3 ng/ul salmon testes DNA, 50 uM zinc acetate, 200 nM TF, 25 C, 1 h; high values mean tight binding. The conditions noted are these: protein: recombinant; tags: N-terminal polyhistidine and DsRed monomer fusion (pET32a); label: CyDye5-dUTP incorporated in the synthesized complementary strand; 3' TTTTT single-stranded linker to array surface; dsDNA, one strand shown. In short, it runs like this:
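In PBS with 2% BSA, salmon testes DNA and 50 µM zinc acetate, 200 nM protein was incubated on a custom Agilent array at 25 °C for 1 h and then washed off. The array had been made double-stranded by primer extension with Cy5-dUTP and blocked with 2% BSA. The proteins were transcription factors fused N-terminally to polyhistidine and DsRed, expressed in E. coli BL21-CodonPlus and purified on Ni–NTA. The binding signal is per-feature fluorescence intensity (arbitrary units) from an Axon 4000B scanner.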
Regarding “ACCCATTACAACCCTGTAGTACATGCCACACCGTTTGACACGGAGTCACCTAGTGCAG”, the binding signal is 10800 fluorescence intensity (a.u.).

In the case of “GGGGTCGGGGTGGGAGAGGGAGGCTACACTACAGCAGCAGCGGAGTCACCTAGTGCAG”, the binding signal was 11100 fluorescence intensity (a.u.). The value for “ACCTCTGTTTTCATGGGCTAGTGGCCCAGTACCTCACTGCCGGAGTCACCTAGTGCAG” was 8930 fluorescence intensity (a.u.); that for “CACGCACCGCCCATGCGTCCTTATCCACCCACCTCTCCACCGGAGTCACCTAGTGCAG” was 8240 fluorescence intensity (a.u.); that for “GCTCCCTGCTGCCATATCCTATCATCTCCTCTCTTCCTCTCGGAGTCACCTAGTGCAG” was 8540 fluorescence intensity (a.u.). For the sequence “GAAATATTTGACACCGTTGACTTTTTAGCATATGTTTGACCGGAGTCACCTAGTGCAG”, the binding signal is 30700 fluorescence intensity (a.u.). The value for “TGTTTTTCCTGTGTTTTGCAATCCTCTGTTTTACACTTACCGGAGTCACCTAGTGCAG” was 13000 fluorescence intensity (a.u.); that for “GGCGCCGCCGTCGTCCTGCTGCTTCCGCCGCCGCGTCTTCCGGAGTCACCTAGTGCAG” was 11000 fluorescence intensity (a.u.). For the sequence “GGTGGTCGGGGCTCTGACGCGGCGGGGCGGCGGAGGTGGTCGGAGTCACCTAGTGCAG”, the binding signal was 10800 fluorescence intensity (a.u.). The value for “AGTGTTCTAGACTTACGGGTTACGGTTTTTTTTGTTAGAGCGGAGTCACCTAGTGCAG” was 8090 fluorescence intensity (a.u.); that for “GAGTGTAACGGGTGGGGTGGTTTGGAAGGTGATGAGGTATCGGAGTCACCTAGTGCAG” was 11300 fluorescence intensity (a.u.); that for “TTGGTTTTGGTTTGGGTGGTTGATGTGTGGGTGGTGGTGGCGGAGTCACCTAGTGCAG” was 19000 fluorescence intensity (a.u.). The value for “TCGTCGGTGGTGTGGGGAGGAGAAGATGGCCGGAGAGGAACGGAGTCACCTAGTGCAG” was 15000 fluorescence intensity (a.u.); that for “AGCGCGTCGCTTTCTTTCTTTCTTTCAGTTTTTTTTTTCCCGGAGTCACCTAGTGCAG” was 10500 fluorescence intensity (a.u.); that for “CGACTTGTTGCCTCAAACAATTCCTGGTTATAAAACACCACGGAGTCACCTAGTGCAG” was 35500 fluorescence intensity (a.u.). The value for “ATGCACCACTGTTCCTGTCCTGGCTTTGCACAACATCCATCGGAGTCACCTAGTGCAG” was 13300 fluorescence intensity (a.u.); that for “GAGTGCCTATTCAATTGCCTTTTGTTTGTCAACGTTTCTCCGGAGTCACCTAGTGCAG” was 8080 fluorescence intensity (a.u.). On to “TACTATTTTTTCTCGTATTCATTATTTTGTGCATTATTTTCGGAGTCACCTAGTGCAG”, for which the binding signal was 17200 fluorescence intensity (a.u.). The value for “CCTGACGTGCTTCACCTCACCTGCTCATTTTTTATTTCCCCGGAGTCACCTAGTGCAG” was 17300 fluorescence intensity (a.u.).

Regarding “AATCTCCGTGGCGAGGGTGGGGTCGGAGGTGGTCATGTCGCGGAGTCACCTAGTGCAG”, the binding signal was 9290 fluorescence intensity (a.u.). Turning to “CCCGCTGGTGCACTTCAACGCTACTCCTCTTCGCCGCCAACGGAGTCACCTAGTGCAG”, the binding signal was 9270 fluorescence intensity (a.u.). The value for “AAGAGGGTGGGTTGTTGGGGAGAGGGGAGGGAGGAGGATTCGGAGTCACCTAGTGCAG” was 20100 fluorescence intensity (a.u.); that for “CACGTCGCCTCGTTTCTTGCCTCGCCGCTCGTCACTCGGCCGGAGTCACCTAGTGCAG” was 9810 fluorescence intensity (a.u.). The value for “CCCACCAGGCCACCAAACTCTCTCGGGCCGAAACGGTCAACGGAGTCACCTAGTGCAG” was 8380 fluorescence intensity (a.u.); that for “TAAGACGAATGGTCAAACATGTAAGAAAAAGTCAACGGTACGGAGTCACCTAGTGCAG” was 12900 fluorescence intensity (a.u.). With “TTTTCTCACATGTTTGACCATTCGTCTTATTCAAAAATTTCGGAGTCACCTAGTGCAG”, the binding signal was 9990 fluorescence intensity (a.u.). For “GAAAAAAATGTAAAAACTGTTGACTTTTAGTCAACGCCATCGGAGTCACCTAGTGCAG”, the binding signal was 16400 fluorescence intensity (a.u.). The value for “TACTTCCTTTGTCCCTAAATATTTGATGCCGTTGACTTTTCGGAGTCACCTAGTGCAG” was 23900 fluorescence intensity (a.u.); that for “TTGGGTTGGGTCTTGGGTTTGGTGGTTTGAATTTGGTGTGCGGAGTCACCTAGTGCAG” was 13100 fluorescence intensity (a.u.); that for “ACTTCTTGCTGATCTTCTTGGACTGCTTTTGCACCTTCTTCGGAGTCACCTAGTGCAG” was 9360 fluorescence intensity (a.u.). The value for “ATCTTTTCCGCTGTTGCTGCTCCTCCTTTCTCGCTCTCGCCGGAGTCACCTAGTGCAG” was 9750 fluorescence intensity (a.u.); that for “TTTCATTATACATATAGTTTTACATATTTCACAAAATTTTCGGAGTCACCTAGTGCAG” was 8770 fluorescence intensity (a.u.).

For “ATTCGATTTTCTTGCACCTAAACACATGCAACCCATCATTCGGAGTCACCTAGTGCAG”, the binding signal is 10100 fluorescence intensity (a.u.).

With “GCATCTCCACAGTCCACACTGTGCGCGCCATTCTTATCCTCGGAGTCACCTAGTGCAG”, the binding signal is 14100 fluorescence intensity (a.u.). As to “GTGCAGTTGTCTTCTTCTGTTCTTTGGTCATATAGTAGTTCGGAGTCACCTAGTGCAG”, the binding signal was 14900 fluorescence intensity (a.u.).

Turning to “TTTCGGTTTTGCTACTTCACATGCGCATATTTTTGGAGGGCGGAGTCACCTAGTGCAG”, the binding signal is 9330 fluorescence intensity (a.u.). The value for “CTCGTCACTCGTCTCGTCTCGCACAGTCGCAGCTGCTGCGCGGAGTCACCTAGTGCAG” was 8390 fluorescence intensity (a.u.); that for “ATATGTCAAGTTTGGTGGATATAGTTGTTTGGCCTTTTACCGGAGTCACCTAGTGCAG” was 11700 fluorescence intensity (a.u.).

Take “CAGCCACCTCTCCATCTTCTGTCCGTTCACCTCTCCGTAACGGAGTCACCTAGTGCAG”: the binding signal is 12600 fluorescence intensity (a.u.). The value for “CTGATCTTAACTCCGTGTTTTTCCGCGTTCTCTTTCGTTCCGGAGTCACCTAGTGCAG” was 19600 fluorescence intensity (a.u.); that for “TTCTTCGGTGGTGGTGGTGGTGGGATGGAAGAGGAGGAAGCGGAGTCACCTAGTGCAG” was 25800 fluorescence intensity (a.u.); that for “GTGCTACCTCCATCCCAATATACTTGTCGTTTTAAGTTTTCGGAGTCACCTAGTGCAG” was 11800 fluorescence intensity (a.u.). The value for “AAGAAGGGGAAGGGAGTTTCTATGGTTCTTGCTGGTGCCGCGGAGTCACCTAGTGCAG” was 8750 fluorescence intensity (a.u.); that for “TCCTCCTTTCTCGCTCTCGCTCTGTCCGATCGGAGCCATGCGGAGTCACCTAGTGCAG” was 8490 fluorescence intensity (a.u.); that for “TGTTTTTTCCTTTTTTTTTCTTTTCTTTTTCTCTCTTCCCCGGAGTCACCTAGTGCAG” was 8200 fluorescence intensity (a.u.). The value for “AAATTTGTATAGACGTTTGCTTTTAACTTAGTCCTAAATTCGGAGTCACCTAGTGCAG” was 9130 fluorescence intensity (a.u.); that for “AACCACCTGAATTTCGTCGAATTTTACCAATTCTGCTGAACGGAGTCACCTAGTGCAG” was 9120 fluorescence intensity (a.u.).

As for “TGTATAGTTTAGGGGTGAAGATTTCTGGTTTTGTGGTTAACGGAGTCACCTAGTGCAG”, the binding signal is 11500 fluorescence intensity (a.u.). The value for “GAGTTAGCCATGGCCTGTCAATTACTGGAACTCTGTTGTACGGAGTCACCTAGTGCAG” was 8220 fluorescence intensity (a.u.). The value for “TGCACACATGCACACACGCGCGCGCTGCTGCTGCTGCTGACGGAGTCACCTAGTGCAG” was 8160 fluorescence intensity (a.u.). The value for “ATAGGTGCCGGTTCTATTTTGGTATAGGGGTCGGTTGTTTCGGAGTCACCTAGTGCAG” was 11700 fluorescence intensity (a.u.); that for “CCGCCGCCATCAAGTCCGCCATCATGACCACCGGTGAGAACGGAGTCACCTAGTGCAG” was 8490 fluorescence intensity (a.u.).

In the case of “GTCTGAGTACACTTCTGAGGCTTCTTTGGTCGTTTTGGCCCGGAGTCACCTAGTGCAG”, the binding signal was 9790 fluorescence intensity (a.u.). Consider “AAACAGGTCACTACTATCCTCCATATATATATATTTTAGACGGAGTCACCTAGTGCAG”, for which the binding signal is 9110 fluorescence intensity (a.u.).
